This is an account of results in PubChem BioAssay.

Activity calls are given as the source filed them.

Experiment [1] in a line: small molecules captured by biotinylated probe aFSTL3 – biochemical, small-molecule microarray, fluorescence 635/667, stem cell growth factor project, primary screen (AID 1064).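 Note: measures binding of the biotinylated anti-FSTL3 antibody to printed compounds.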 Particulars: higher = more signal.
A short description of experiment [2]: binders from COS7 lysate, DM2A8 probe, primary screen, torsin A project, cell lysate, small-molecule microarray, fluorescence 635/667 (AID 1065). The conditions noted are these: higher = more signal, COS7 lysate expressing mutant human TOR1A.
Experiment [3] in a line: small molecules captured by biotinylated probe aFGF2 – biochemical, small-molecule microarray, fluorescence 635/667, stem cell growth factor project, primary screen (AID 1067).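 Note: measures binding of biotinylated aFGF2 protein to printed compounds on slides; z-score merges feature fluorescence and signal-to-noise across triplicate slides.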 Particulars: higher = more signal.
A short description of experiment [4]: small molecules captured by biotinylated probe aFGF10 – biochemical, small-molecule microarray, fluorescence 635/667, stem cell growth factor project, primary screen (AID 1071).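 Note: score merges 667 nm spot intensity and signal to noise from triplicate slides.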 Particulars: higher = more signal.
In experiment [5] the target is Neurogenic locus notch homolog protein 2 (Homo sapiens) (UniProt Q04721). The experiment in a line: small molecules binding Notch2 protein – biochemical, small-molecule microarray, 635 nm fluorescence, stem cell growth factors, primary screen (AID 1073). Particulars: higher = more signal.
Experiment [6] deals with Pro-neuregulin-1, membrane-bound isoform (Homo sapiens) (UniProt Q02297). Nature of the experiment: small molecules binding neuregulin-1 protein – biochemical, small-molecule microarray, fluorescence 635/667, psychiatric disease protein project, primary screen (AID 1075).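 Note: score combines 667 nm spot fluorescence with signal to noise.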 The conditions noted are these: NRG1 binding, 635 nm fluorescence, higher = more signal.
Experiment [7] deals with Neuregulin-1 EGF-like domain. Nature of the experiment: small molecules binding NRG1 EGF domain – biochemical, small-molecule microarray, 635 nm fluorescence, primary screen (AID 1081).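 Note: binding of the protein to compounds printed on small-molecule microarray slides.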 Particulars: higher = more signal.
Experiment [8] is described as follows: FRG1 expression reporter modulators in myotubes – cell-based, C2C12 myotubes, firefly/Renilla luciferase, luminescence, FRG1 inhibition for FSHD, primary screen (AID 1084). The conditions noted are these: FRG1 promoter luciferase, higher = more signal, called active from +8 up or from −8 down.
Experiment [9] in a line: small molecules captured by biotinylated probe aFST – biochemical, small-molecule microarray, fluorescence 635/667, stem cell growth factor project, primary screen (AID 1086).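 Note: score merges 667 nm fluorescence with signal-to-noise of each printed compound spot.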 Particulars: higher = more signal.
A short description of experiment [10]: binders of probe aHhip on microarray, primary screen, stem cell growth factor project, biochemical, small-molecule microarray, fluorescence 635/667 (AID 1087).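 Note: score merges spot fluorescence at 667nm with spot signal to noise ratio.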 The conditions noted are these: higher = more signal.
Experiment [11] has as its system PRMT1 (protein arginine N-methyltransferase 1). The experiment in a line: small molecules binding arginine methyltransferase PRMT1 – biochemical, small-molecule microarray, 635 nm fluorescence, primary screen (AID 1088).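 Note: binding of Prmt1 protein to compounds spotted on small-molecule microarray slides.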 The conditions noted are these: higher = more signal.
Experiment [12] in a line: growth effects on S. cerevisiae YJM789 – YJM789 clinical isolate, OD600, 24 h, basal, primary screen (AID 1089).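 Note: growth of clinical yeast isolate S. cerevisiae YJM 789 seeded 1000 cells per well; test concentration not given here.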 Particulars: higher = more signal, called active from +8 up or from −8 down.
The nature of experiment [13]: S. pombe growth modifiers, basal conditions – strain 972, OD600, 24 h, no modulator, primary screen (AID 1090).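 Note: basal condition with compound alone and no growth modifier present; test concentration not given here.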 Particulars: S. pombe 972 growth, higher = more signal, called active from +8 up or from −8 down.
The nature of experiment [14]: budding yeast growth modifiers under rapamycin – strain BY4716, OD600, 96 h, primary screen (AID 1091). Note: test concentration not given here. The conditions noted are these: S. cerevisiae BY4716 + rapamycin, higher = more signal, called active from +8 up or from −8 down.
Experiment [15] deals with Torsin-1A-interacting protein 2 (Homo sapiens) (UniProt Q8NFQ8). The experiment in a line: small molecules binding lysate-expressed LULL1 – cell lysate, human LULL1 lysate, 635/667 nm fluorescence, primary screen (AID 1092).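 Note: probe is lysate of COS7 cells overexpressing human LULL1; score merges per-feature 667 nm fluorescence with signal-to-noise.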 The conditions noted are these: small-molecule microarray, hLULL1 lysate binding, 635 nm fluorescence; higher = more signal.
Experiment [16] is described as follows: optical density change of DRC41 E. coli – strain DRC41, OD650, 24 h, E. coli filamentation project, primary screen (AID 1093).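 Note: MC1000 strain lacking acrAB efflux and sulA so SOS filamentation is blocked; test concentration not given here.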 The conditions noted are these: E. coli DRC41 growth, higher = more signal, called active from +8 up or from −8 down.
Experiment [17] in a line: probe aLefty2 binding to arrayed compounds – biochemical, biotinylated probe, 635/667 nm fluorescence, primary screen (AID 1094).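 Note: score merges spot fluorescence near 667 nm with spot signal-to-noise ratio.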 Particulars: small-molecule microarray, higher = more signal.
Experiment [18] has as its system Noggin (protein binding on small-molecule microarray). The experiment in a line: small molecules binding Noggin protein – biochemical, 635/667 nm fluorescence, primary screen (AID 1095).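 Note: score merges 667 nm feature fluorescence with signal to noise over triplicate slides.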 The conditions noted are these: 635 nm fluorescence, higher = more signal.
The target in experiment [19] is Neurogenic locus notch homolog protein 3 (Homo sapiens) (UniProt Q9UM47). The experiment in a line: small molecules binding NOTCH3 protein – biochemical, 635/667 nm fluorescence, primary screen (AID 1096). Particulars: small-molecule microarray, 635 nm fluorescence, higher = more signal.
The nature of experiment [20]: probe aEGFR binding to arrayed compounds – biochemical, biotinylated probe, 635/667 nm fluorescence, primary screen (AID 1097).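 Note: probe is a biotinylated anti-EGFR antibody binding compounds printed on slides; score combines fluorescence near 667 nm and signal to noise of each spot.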 Particulars: small-molecule microarray, higher = more signal.

Chain of Pro-neuregulin-1, membrane-bound isoform (Homo sapiens) (Q02297 whole entry, looked up, the tested form may be a part, canonical isoform): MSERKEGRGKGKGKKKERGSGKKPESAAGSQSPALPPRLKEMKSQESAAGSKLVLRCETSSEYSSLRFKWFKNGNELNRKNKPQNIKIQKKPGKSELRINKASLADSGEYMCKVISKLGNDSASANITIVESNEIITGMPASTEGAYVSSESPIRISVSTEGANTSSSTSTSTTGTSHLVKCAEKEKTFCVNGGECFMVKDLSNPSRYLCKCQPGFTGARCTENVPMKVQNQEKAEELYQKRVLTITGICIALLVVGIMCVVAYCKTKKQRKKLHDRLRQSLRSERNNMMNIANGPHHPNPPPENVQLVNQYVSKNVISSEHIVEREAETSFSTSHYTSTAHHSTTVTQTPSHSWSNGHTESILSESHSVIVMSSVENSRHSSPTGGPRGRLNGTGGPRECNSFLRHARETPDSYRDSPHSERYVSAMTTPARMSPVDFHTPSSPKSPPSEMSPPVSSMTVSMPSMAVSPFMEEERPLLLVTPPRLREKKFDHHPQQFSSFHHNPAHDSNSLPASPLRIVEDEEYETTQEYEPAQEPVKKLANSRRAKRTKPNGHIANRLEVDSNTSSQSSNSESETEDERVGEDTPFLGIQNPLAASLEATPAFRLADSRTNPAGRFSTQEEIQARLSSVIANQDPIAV
Chain of Neurogenic locus notch homolog protein 2 (Homo sapiens) (Q04721 whole entry, looked up, canonical isoform): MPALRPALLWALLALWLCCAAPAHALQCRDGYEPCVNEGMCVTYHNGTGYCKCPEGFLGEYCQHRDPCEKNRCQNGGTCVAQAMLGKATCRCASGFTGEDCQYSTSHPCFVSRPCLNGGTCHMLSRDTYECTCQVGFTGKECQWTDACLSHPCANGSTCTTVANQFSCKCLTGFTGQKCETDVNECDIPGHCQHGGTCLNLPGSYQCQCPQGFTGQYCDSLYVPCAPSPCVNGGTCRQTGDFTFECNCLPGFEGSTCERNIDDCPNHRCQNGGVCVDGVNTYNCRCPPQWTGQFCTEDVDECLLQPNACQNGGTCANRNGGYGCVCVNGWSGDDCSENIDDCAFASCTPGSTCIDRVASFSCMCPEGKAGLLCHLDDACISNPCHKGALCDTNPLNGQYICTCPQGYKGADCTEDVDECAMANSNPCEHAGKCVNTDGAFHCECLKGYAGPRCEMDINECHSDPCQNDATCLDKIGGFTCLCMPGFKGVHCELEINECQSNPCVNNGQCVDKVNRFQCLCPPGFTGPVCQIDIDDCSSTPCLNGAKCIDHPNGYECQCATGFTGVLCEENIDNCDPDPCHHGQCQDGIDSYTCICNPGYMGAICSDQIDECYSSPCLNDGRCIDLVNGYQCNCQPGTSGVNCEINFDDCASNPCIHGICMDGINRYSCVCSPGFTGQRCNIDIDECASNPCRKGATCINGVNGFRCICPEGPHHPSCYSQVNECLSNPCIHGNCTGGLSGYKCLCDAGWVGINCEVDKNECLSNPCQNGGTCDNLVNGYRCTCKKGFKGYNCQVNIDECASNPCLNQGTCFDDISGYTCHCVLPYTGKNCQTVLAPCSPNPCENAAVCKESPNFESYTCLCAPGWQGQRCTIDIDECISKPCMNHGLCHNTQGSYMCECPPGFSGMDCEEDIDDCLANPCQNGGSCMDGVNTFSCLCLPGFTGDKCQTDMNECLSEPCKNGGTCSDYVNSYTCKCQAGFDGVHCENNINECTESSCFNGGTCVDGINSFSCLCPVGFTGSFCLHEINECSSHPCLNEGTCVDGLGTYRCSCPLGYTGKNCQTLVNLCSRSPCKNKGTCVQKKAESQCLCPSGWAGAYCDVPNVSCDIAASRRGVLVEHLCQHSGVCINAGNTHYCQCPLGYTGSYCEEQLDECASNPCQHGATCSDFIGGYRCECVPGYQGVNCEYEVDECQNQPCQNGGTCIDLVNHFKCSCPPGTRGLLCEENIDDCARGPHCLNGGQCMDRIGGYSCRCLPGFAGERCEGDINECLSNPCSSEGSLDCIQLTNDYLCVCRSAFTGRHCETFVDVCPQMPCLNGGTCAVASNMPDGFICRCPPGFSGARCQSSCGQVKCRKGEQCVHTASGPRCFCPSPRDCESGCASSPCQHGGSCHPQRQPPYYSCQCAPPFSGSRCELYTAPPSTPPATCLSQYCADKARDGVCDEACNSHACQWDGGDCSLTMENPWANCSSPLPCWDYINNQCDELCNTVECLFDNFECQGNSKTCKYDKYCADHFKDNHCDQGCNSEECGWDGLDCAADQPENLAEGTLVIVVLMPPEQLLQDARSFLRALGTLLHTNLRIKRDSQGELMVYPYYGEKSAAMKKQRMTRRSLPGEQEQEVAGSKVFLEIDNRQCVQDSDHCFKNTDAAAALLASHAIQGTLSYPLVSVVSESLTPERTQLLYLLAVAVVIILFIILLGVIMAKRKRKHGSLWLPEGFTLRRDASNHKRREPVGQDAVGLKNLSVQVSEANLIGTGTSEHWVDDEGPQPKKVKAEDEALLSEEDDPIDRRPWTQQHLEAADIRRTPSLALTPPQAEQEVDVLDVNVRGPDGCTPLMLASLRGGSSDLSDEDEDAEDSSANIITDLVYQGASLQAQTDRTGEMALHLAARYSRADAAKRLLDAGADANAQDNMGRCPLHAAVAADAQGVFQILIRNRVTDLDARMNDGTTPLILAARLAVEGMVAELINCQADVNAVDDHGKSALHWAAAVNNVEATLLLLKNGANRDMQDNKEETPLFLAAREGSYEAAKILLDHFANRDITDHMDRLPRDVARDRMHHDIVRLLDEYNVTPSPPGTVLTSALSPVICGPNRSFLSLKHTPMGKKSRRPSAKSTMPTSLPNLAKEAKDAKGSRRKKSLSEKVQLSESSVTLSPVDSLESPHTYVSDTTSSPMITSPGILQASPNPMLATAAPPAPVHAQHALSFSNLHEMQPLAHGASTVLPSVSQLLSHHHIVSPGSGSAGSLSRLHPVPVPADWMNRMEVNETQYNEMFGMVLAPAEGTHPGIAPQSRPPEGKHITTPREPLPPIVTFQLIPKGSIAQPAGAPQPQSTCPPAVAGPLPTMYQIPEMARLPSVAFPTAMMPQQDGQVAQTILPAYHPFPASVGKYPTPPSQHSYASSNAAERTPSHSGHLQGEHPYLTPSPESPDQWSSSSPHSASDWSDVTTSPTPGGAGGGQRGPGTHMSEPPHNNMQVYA
Chain of Torsin-1A-interacting protein 2 (Homo sapiens) (Q8NFQ8 whole entry, looked up): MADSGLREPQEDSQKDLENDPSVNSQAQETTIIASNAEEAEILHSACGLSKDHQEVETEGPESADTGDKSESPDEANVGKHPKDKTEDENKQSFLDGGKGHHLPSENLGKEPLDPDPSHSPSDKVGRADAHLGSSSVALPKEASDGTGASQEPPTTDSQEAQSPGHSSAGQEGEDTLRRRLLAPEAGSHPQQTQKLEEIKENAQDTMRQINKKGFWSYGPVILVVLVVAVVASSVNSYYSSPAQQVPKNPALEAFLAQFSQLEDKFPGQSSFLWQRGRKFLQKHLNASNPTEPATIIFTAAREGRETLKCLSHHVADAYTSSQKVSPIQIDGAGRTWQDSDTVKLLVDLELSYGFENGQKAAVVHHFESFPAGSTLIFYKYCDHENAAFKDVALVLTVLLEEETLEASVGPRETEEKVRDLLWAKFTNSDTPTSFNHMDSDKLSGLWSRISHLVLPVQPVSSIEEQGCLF

Take `NC(=O)N1C(=O)C2C(C1=O)C1C=C(CCCO)C2C(c2cccs2)N1Cc1cccc(OC(F)(F)F)c1` (stereo not given): the composite z-score in experiment [1] was -0.206; in [2] it was 0.118; in experiment [3], -0.0715; in [4], 0.354; in experiment [5], 0.009; in experiment [6] it was 1.03. For the same compound, the composite z-score in experiment [7] is 0.753; in experiment [9], 0.0646; in experiment [10] it was -0.0994; in [11], 1.2; in experiment [15], 1.77; in experiment [17], -0.123. For the same compound, the composite z-score came to 0.329 in [18], 0.511 in experiment [19] and 0.0625 in [20]. For the same compound, the z-score was -1.02 (inactive) in experiment [8]; -0.367 (inactive) in [12]; -1.7 (inactive) in experiment [13]; -0.967 (inactive) in experiment [14]; 0.56 (inactive) in experiment [16].

Regarding `O=C1O[C@H](c2ccccc2)[C@H](c2ccccc2)N2[C@H]1[C@@H](C(=O)NC[C@H](O)c1ccccc1)[C@]1(C(=O)Nc3ccc(C#CCCO)cc31)[C@H]2c1ccc(OCCO)cc1`, the composite z-score in experiment [1] turned out to be 0.141; in experiment [2] it was 0.628; in experiment [3] it was 0.0521; in experiment [4] it was 0.984; in [5], 0.782; in experiment [6] it was 1.23. The composite z-score in experiment [7] was 1.23; in [9] it was 0.131; in experiment [10], -0.226; in [11], 1.55; in [15] it was 2.08; in [17], -0.122. Further, the composite z-score in experiment [18] was 0.558; in experiment [19], 0.818; in [20], -0.133. Besides, the z-score in [8] is 1.59 (inactive); in experiment [12], 2.73 (inactive); in [13], 1.62 (inactive); in [14], 4.7 (inactive); in [16], 0.301 (inactive).

For `CC(C)C(=C=CC[C@H](O)c1ccc(OCCO)cc1)C[C@H](O)c1ccccn1`, the composite z-score in [1] was -0.331; in [2], -0.0844; in [3] it was -0.129; in experiment [4], 0.679; in experiment [5], -0.0686; in experiment [6], 0.243. For the same compound, the composite z-score in [7] is 1.28; in [9], -0.249; in experiment [10], -0.0618; in experiment [11], 1.52; in [15], 1.18; in [17], -0.142. Moreover, the composite z-score in experiment [18] is 1.28; in experiment [19], 0.481; in experiment [20] it was -0.146. Also, the z-score in [8] was -0.0915 (inactive); in experiment [12], 0.758 (inactive); in experiment [13] it was -1.29 (inactive); in experiment [14], -0.132 (inactive); in [16] it was 0.714 (inactive).

As for `C=C(/C(=C/C[C@H](OC(C)=O)c1ccccc1OCCO)c1cc(C(=O)OC)ccc1OC)C(C)C`, the composite z-score is -0.243 in experiment [1]; -0.415 in [2]; -0.0222 in experiment [3]; 0.826 in experiment [4]; -0.0413 in [5]; 0.0648 in experiment [6]. The composite z-score is 1.09 in experiment [7]; -0.36 in experiment [9]; 0.126 in [10]; 0.617 in experiment [11]; 1.04 in experiment [15]; -0.141 in experiment [17]. In addition, the composite z-score in [18] is 0.295; in [19] it was -0.189; in experiment [20], 0.509. For the same compound, the z-score in [8] was -0.976 (inactive); in [12], 0.946 (inactive); in experiment [13], -1.2 (inactive); in [14], -0.376 (inactive); in experiment [16] it was 1.18 (inactive).

Turning to `COC(=O)c1nc2oc1CC[C@@H](CO)NC(=O)N(C)Cc1cnnn1C[C@H](Cc1ccccc1)NC2=O`, the composite z-score was -0.195 in experiment [1]; -0.328 in experiment [2]; -0.062 in experiment [3]; -0.135 in experiment [4]; -0.444 in [5]; 0.243 in experiment [6]. The composite z-score is 0.434 in experiment [7]; -1.08 in [9]; -0.314 in experiment [10]; 0.0909 in experiment [11]; 0.715 in experiment [15]; -0.331 in experiment [17]. Also, the results for the composite z-score in [18], in experiment [19] and in [20] were 0.419, -0.139 and -0.287, respectively. For the same compound, the z-score in experiment [8] is -0.988 (inactive); in [12], -1.04 (inactive); in experiment [13], 0.127 (inactive); in [14], -0.335 (inactive); in [16] it was 1.27 (inactive).
